Many of the other results were omitted from the sample, so hits are more common in it than they were.
Pf Dd2 growth = blocks in vitro growth of P. falciparum Dd2; AID 1347417; hit rate 4.3% among 120,000; Potency, µM (doses to about 28.9 µM), inactives show at the top dose activity, negative = inhibition, actives largely listed as inhibitors; P. falciparum Dd2 growth, SYBR Green, 72 h; active = well fitted inhibition curve with a large enough effect;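 also: plate controls were DMSO vehicle for no effect and reference drug for full effect; nearly all actives have a fitted effect of over 65% in size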
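Infected erythrocytes (Dd2, 0.3% parasitemia, 2.5% hematocrit final) are added to compound in RPMI-1640/Albumax II medium, grown 72 h at 37C in low oxygen, then lysed with saponin/Triton-X containing SYBR Green and read by fluorescence.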
* = called active by the depositor; i = inactive; [ ] = another dose, or the depositor's remark. Potency is read from the fitted curve at half-maximal effect.

SMILES	Pf Dd2 growth
CC1=C[C@@H](CN(C)CCc2ccccn2)[C@H](C(C)C)C[C@H]1Cc1nnc(-c2ccccc2)o1	2.2µM*
CC(C)CCNC(=O)c1cc2n(n1)CC(c1ccc3c(c1)OCO3)OC2 (centres undefined)	-13%
COc1ccc(OC)c(S(=O)(=O)NC[C@H]2C[C@@H]3CCN2C[C@@H]3c2cc(-c3ccc4ccccc4c3)nn2C)c1	i
CCCc1ccc(S(=O)(=O)N2CCN(C3CCN(CCOC)C3=O)CC2)cc1 (centres undefined)	i
CCOC(=O)c1ccc(N2CC3=C(C2=O)C(c2ccc(OC)cc2)NC(=O)N3C)cc1 (centres undefined)	44%
CCNC(=O)NC1(CCOC)CCN(C(=O)Cc2cccc(OC)c2)CC1	i
COCCNC(=O)c1c(C)noc1-c1cc(OC)c(OC)c(OC)c1	-9%
Cc1ccc(CN2CCc3nn(Cc4ccccc4)c(=O)n3CC2)nc1	i
Cc1ccn2c(Nc3ccc(C(C)C)cc3)c(-c3cccs3)nc2c1	11µM*
COc1ccc(NC(=O)Cn2nc(C(F)(F)F)c3c2CCCC3)cc1OC	-7%
CN(C)c1ncnc2sc3c(c12)CCN(Cc1ccco1)C3	4µM*
CS(=O)(=O)c1ccc(CN2CCOC[C@H]2c2ncc(-c3cccc(Cl)c3)[nH]2)cc1	i
Cc1ccc(NC(=O)Cn2c(=O)n(-c3ccccc3)c(=O)c3c2cc(C)n3C)cc1	i
Cc1cccc(-n2ncc(C(=O)NCc3ccco3)c2C2CCN(C(=O)OC(C)(C)C)CC2)c1	11µM*
CN1CCc2nc3sc(C(=O)Nc4ccccc4C(F)(F)F)c(N)c3cc2C1	8.9µM*
O=C1NCc2ccccc2CC12CCCN2Cc1ccc(O)cc1 (centres undefined)	-23%
COc1ccc(-c2cc([C@H]3CN4CC[C@H]3C[C@@H]4CN)n(C)n2)cc1OC	11µM*
Cc1ccc(Cl)cc1NC(=O)N1CCC(n2cnnc2C2CC2)C1 (centres undefined)	12%
CC[C@H]1CN(C(=O)Nc2cccc(C(F)(F)F)c2)CC[C@H]1CC(=O)NCc1ccc(OC)cc1	i
Cc1ccc(C)c(NC(=O)CN2C(=O)COc3ccc(Cl)cc32)c1	15%
C=C[C@H]1CN2CC[C@H]1C[C@@H]2CNC(=O)c1ccc(-c2ccccc2)cc1	-25%[44.1 µM]
COc1ccc(NC(=O)CCCSc2nc(-c3ccco3)cc(C(F)(F)F)n2)cc1	85%
CCc1ccc(C(=O)N2c3ccccc3CC2c2nc(C3CC3)no2)cc1 (centres undefined)	8%[5.79 µM]
NCc1cccc(-c2cc(C(F)(F)F)ccc2Cl)c1	10µM*
Cc1cc(C)n(CCC(=O)N2CCC(Cc3nc(-c4ccccc4)n[nH]3)CC2)n1	i
SMILES	Pf Dd2 growth
CC(C(=O)NCCc1ccccc1)N1C(=O)COc2ccc(C(=O)COc3ccc(Cl)cc3)cc21 (centres undefined)	i
Cc1ccc(C2Cn3cnc(C(=O)N4CCC(C(=O)NCc5cccc(F)c5)CC4)c3CO2)cc1 (centres undefined)	-15%
Cc1cc(=O)n(CCN2CCOCC2)c(N2CCCC2)n1	2%
CCOc1ccc2[nH]c(=O)c(CN(C)CC3CCN(C)C3)cc2c1 (centres undefined)	-8%
Cc1ccc(NC(=O)c2cc3c(N4CCCC4)nc(C)cn3n2)cc1	-4%
Cc1cccc(C(=O)N2CCOc3ccc(CCC(N)=O)cc3C2)c1	-18%
CC1CCC(NC(=O)c2ccc3c(c2)N(Cc2cccc(Cl)c2)C(=O)c2ccccc2S3(=O)=O)CC1 (centres undefined)	11µM*
Cc1noc(C)c1[S+](=O)([O-])N1CCCC2(C1)NC(=O)c1ccccc1O2 (centres undefined)	-23%
Cc1ccc(S(=O)(=O)NC[C@H]2OC[C@@H](N(C)C)[C@@H]2O)cc1	-8%[44.1 µM]
CC(C)CCNC(=O)Cn1nc(N2CCN(c3ccccc3)CC2)ccc1=O	4%
CC(=O)N1Cc2ccccc2NC(=O)C12CCNC2 (centres undefined)	18%[44.1 µM]
CN1CCC(N[C@@H]2CO[C@H](CNC(=O)CC(C)(C)C)[C@H]2O)CC1	30%[44.1 µM]
CNC(C)c1ccc(Oc2ccccc2)cc1 (centres undefined)	11µM*
COc1cc(NC(=O)N2CCCC2c2nncn2C2CCCC2)cc(OC)c1 (centres undefined)	-7%
CSCCCN1CCC2(Cc3ccccc3CNC2=O)C1 (centres undefined)	-21%[44.1 µM]
C[S+](=O)([O-])N1CCC(Cn2ccc3c(N4CCOCC4)nc(-c4cccc5[nH]ccc45)cc32)CC1	-14%
CC(C)N1C[C@H](O)C[C@H]1c1nnc2n1CCN(C(=O)c1n[nH]c3ccccc13)CC2	i
CC1CCc2c(sc(NC(=O)c3ccccc3)c2C(=O)Nc2ccccc2)C1 (centres undefined)	13µM*
COc1ccc(-c2nc3c(c(=O)[nH]2)CCN(C(=O)CSc2ccccc2)C3)cc1	4.5µM*
CN1CCCCCC(O)c2cc(C(=O)N3CCCCCC3)ccc21 (centres undefined)	i
CN1CCN(C(=O)Cc2c[nH]c3ncc(-c4cccc(Cl)c4)cc23)CC1	i
CC(C)(C)OC(=O)N1CCC(c2c(C(=O)NCc3ccco3)cnn2-c2ccc(F)cc2)CC1	7.9µM*
O=C(NC1CC1)c1ccccc1OC1CN(Cc2ccc(F)c(F)c2)C1	i
O=C(Nc1cc(Cl)cc(Cl)c1)N1CCCC1c1nncn1C1CCCC1 (centres undefined)	11µM*
O=C(NC(=O)c1ccccc1)Nc1ccc(-c2cc(C(F)(F)F)nn2-c2ccccc2)cc1	i
SMILES	Pf Dd2 growth
CCN(CC)CCNC(=O)C1CCN(c2nn3cc(-c4ccc(F)cc4)nc3s2)CC1	-9%
Cc1ccc(C(=O)NCc2cccnc2Oc2ccccc2)cn1	2%
Cc1ccccc1NS(=O)(=O)C1CCS(=O)(=O)C1 (centres undefined)	0%
COc1ccc(-c2cc([C@H]3CN4CC[C@H]3C[C@@H]4CNC(=O)c3ccco3)n(C)n2)cc1OC	i
OC1(CN2CCN(c3cnccn3)CC2)CNCCOC1 (centres undefined)	-7%
OC1(CNCCc2nc(-c3cccnc3)n[nH]2)CNCCOC1 (centres undefined)	-18%
COc1ccc(N2C(=O)CCSC23C(=O)N(Cc2ccc(F)cc2)c2ccccc23)cc1 (centres undefined)	-13%
CCC[C@@H]1CN(c2cc(OC)nc(N)n2)C[C@H]1C(=O)O	-9%
COCc1cc(NCc2cccnc2Oc2cccc(C(F)(F)F)c2)ncn1	-20%
COc1ccc(NC(=O)c2ccc3c(c2)OCCN(Cc2ncccn2)C3)cc1F	i
CNC(=O)c1noc([C@@H]2CC(F)(F)CN2C(=O)C(C)C)n1	27%
CC(C)Oc1ccc(C(=O)N2[C@@H]3CC[C@H]2CC(NC(=O)c2ccc(F)cc2)C3)cc1 (some centres undefined)	-16%
COc1ccc(CNC(=O)CC[C@]23CC[C@](C)(O)C[C@H]2C(C)(C)C[C@@H]3NC(=O)CC(C)(C)C)cc1	i
COc1ccccc1-c1cc([C@H]2CN3CC[C@H]2C[C@@H]3COC(=O)Nc2ccccc2)nc(C)n1	i
CC(C)(O)CCc1cccc(C(=O)NCCOc2cccc3cccnc23)c1	-9%
CCOc1ccc(/C=C/c2nc3ccccc3n2S(=O)(=O)c2ccc(Br)cc2)cc1	11µM*
Clc1ccc(-c2cnc([C@@H]3COCCN3C3CCOCC3)[nH]2)cc1	i
Cc1ccc(-n2c(C3CCN(C(=O)c4cc(C)cc(C)c4)CC3)n[nH]c2=O)cc1	i
CC(=O)Nc1ccc(S(=O)(=O)N[C@@H]2C=C[C@@H](c3c(C)nn(-c4ccc(C(C)(C)C)cc4)c3C)C2)cc1	i
Cc1ccn2c(NC(=O)c3cccc(Cl)c3)c(-c3ccccc3)nc2c1	-19%
CCC(CC)c1cc([C@H]2CN3CC[C@H]2C[C@@H]3CNC2CCN(C(C)=O)CC2)nc(-c2ccncc2)n1	4.5µM*
O=C(c1ccc(F)c(F)c1)N1CCCC(c2noc(COc3ccccc3F)n2)C1 (centres undefined)	i
CCN(CC)CCNC(=O)c1ccc2c(c1)sc1nc(-c3ccc(F)cc3)cn12	3.2µM*
